According to PubChem BioAssay (NCATS):
“And” between values parts separate entries of the source, which are not always exact repeats. Equal entries are not always repeated. Results filed as inconclusive are left out. The source made the active and inactive calls. Unless noted, calls come from the whole dose curve; as a rule, active = well fitted inhibition curve with a large enough effect; inconclusive = small, poorly fitted or top-dose-only effect; inactive = flat fitted curve, though single readings scatter.

What was measured:
[1] = Drug repurposing screens with cells derived from glioblastoma tumor samples (AID 1345199); conditions: GBM patient neurospheres viability, ATP luminescence, 48 h; note: % is set by controls: 0 for no effect and ±100 for the full control effect; nearly all actives have a fitted effect of over 40% in size
How it was run: (§1)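 Four patient lines of CD133+ GBM neurospheres were screened at several concentrations; hits were retested in those lines plus three slower-growing GBM lines, using 48-hour treatment and ATP-based viability.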

astro = control astrocytes; experiment: as above; conditions: viability, ATP luminescence, 48 h; series mostly up to 45.9 µM
How it was run: as §1

[2] = target: Nuclear receptor subfamily 1 group I member 2 (Rattus norvegicus) (UniProt Q9R1A7); experiment: qHTS assay for small molecule activators of the rat pregnane X receptor (rPXR) signaling pathway (AID 651751; call rule not given here; note: 0% is about no effect); conditions: rPXR reporter cells, luciferase (One-Glo), 24 h
[3] = qHTS assay for small molecule activators of the human pregnane X receptor (PXR) signaling pathway (AID 720659; call rule not given here; note: 0% is about no effect); conditions: DPX-2 HepG2 CYP3A4-luciferase, 24 h; series mostly up to 92.3 µM
[4] = at 45.9 µM (top of the series), tumour line B
[5] = at 45.9 µM (top of the series), tumour line D
[6] = at 46 µM (top of the series), tumour line A
[7] = at 46.1 µM (top of the series), tumour line C
[8] = at 20 µM (top of the series), tumour line C
[9] = at 21.2 µM (top of the series), tumour line B
[10] = at 21.2 µM (top of the series), tumour line D

Nuclear receptor subfamily 1 group I member 2 (Rattus norvegicus), sequence (Q9R1A7 whole entry, looked up): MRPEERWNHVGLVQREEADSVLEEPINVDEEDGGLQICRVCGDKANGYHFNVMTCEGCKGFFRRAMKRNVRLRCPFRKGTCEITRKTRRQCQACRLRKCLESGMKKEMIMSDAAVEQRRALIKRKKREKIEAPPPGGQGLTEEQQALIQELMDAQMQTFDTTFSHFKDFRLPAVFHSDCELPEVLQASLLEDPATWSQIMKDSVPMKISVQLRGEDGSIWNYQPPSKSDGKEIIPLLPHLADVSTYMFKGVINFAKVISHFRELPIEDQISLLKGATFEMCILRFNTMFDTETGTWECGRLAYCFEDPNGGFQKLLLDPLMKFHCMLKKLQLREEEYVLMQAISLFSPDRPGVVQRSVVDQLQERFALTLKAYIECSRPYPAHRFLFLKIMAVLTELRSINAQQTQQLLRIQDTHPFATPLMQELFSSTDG

COc1cc(C(=O)N2CCOCC2)cc(OC)c1OC
inactive: activity, negative = cell killing [1, 4] 8.47% and -7.54% | activity, negative = cell killing [1, 5] 3.68% and -23% | activity, negative = cell killing [1, 6] -14.2% | activity, negative = cell killing [1, 7] -7.33% and -2.64% | Potency (astro)

C[C@@H]1C[C@H]2[C@@H]3C[C@H](F)C4=CC(=O)C=C[C@]4(C)[C@@]3(F)[C@@H](O)C[C@]2(C)[C@@]1(O)C(=O)CO
inactive: activity, negative = cell killing [1, 8] 17.9% | activity, negative = cell killing [1, 9] -15.7% | activity, negative = cell killing [1, 10] -7.98% | activity, negative = cell killing ([1]; at 21.3 µM (top of the series), tumour line A) -20.6% | Potency (astro)

NC(CSCC(=O)O)C(=O)O (stereo unspecified)
inactive: activity, negative = cell killing [1, 4] -1.36% | activity, negative = cell killing [1, 5] -6.13% | activity, negative = cell killing [1, 6] -25.4% | activity, negative = cell killing [1, 7] -7.6% | Potency (astro)

CCCCc1ncc(/C=C(\Cc2cccs2)C(=O)O)n1Cc1ccc(C(=O)O)cc1
inactive: activity, negative = cell killing [1, 4] -7.78% | activity, negative = cell killing [1, 5] 9.77% | activity, negative = cell killing [1, 6] -19.8% | activity, negative = cell killing [1, 7] -1.88% | Potency (astro)

NC(N)=NCCC[C@H](N)C(=O)O
inactive: activity, negative = cell killing [1, 4] -14.6% | activity, negative = cell killing [1, 5] -0.948% | activity, negative = cell killing [1, 6] -22.1% | activity, negative = cell killing [1, 7] 18.8% | Potency (astro)

CC1=C(CC(=O)O)c2cc(F)ccc2/C1=C\c1ccc(S(C)(=O)=O)cc1
inactive: activity, negative = cell killing [1, 4] -11.4% | activity, negative = cell killing [1, 5] -18.4% | activity, negative = cell killing [1, 6] -33% | activity, negative = cell killing [1, 7] 4.54% | Potency (astro)

CS(=O)(=O)c1ccc([C@@H](O)[C@@H](CF)NC(=O)C(Cl)Cl)cc1
inactive: activity, negative = cell killing [1, 8] -23.2% | activity, negative = cell killing [1, 9] -19.6% | activity, negative = cell killing [1, 10] -7.33% | Potency (astro)

O=C1NS(=O)(=O)c2ccccc21
inactive: activity, negative = cell killing [1, 4] -3.37% | activity, negative = cell killing [1, 5] -3.92% | activity, negative = cell killing [1, 6] -6.92% | activity, negative = cell killing [1, 7] -6.41% | Potency (astro) | max response [2] -2.55% | outcome [3]
